The values below come from PubChem BioAssay AID2546 (National Center for Advancing Translational Sciences (NCATS), 2010).

The campaign covered roughly 310,000 compounds. About 11,000 (3.5%) were called active. Where a call stands in place of a potency, no number is given. Roughly 8% stayed inconclusive and do not appear here. Calls come from the whole dose curve; as a rule, active = well fitted inhibition curve with a large enough effect; inconclusive = small, poorly fitted or top-dose-only effect, or effect the other way; inactive = flat fitted curve, though single readings scatter. Many of the other results were omitted from the sample, so actives are more common in it than they were.
Potency is the fitted concentration of half-maximal effect.

The assay in a line: VP16 counterscreen qHTS for inhibitors of ROR gamma transcriptional activity.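 Note: Gal4-VP16 expression switched on by copper sulfate through the metallothionein promoter; nearly all actives have a fitted effect of over 50% in size.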 As to conditions: Drosophila S2 Gal4-VP16 UAS-luciferase, luminescence, 20 h; series mostly up to 53.6 µM.
As to `O=C(Cn1c(NCCO)nc2ccccc21)c1ccc(Cl)cc1Cl`, the Potency entry is “inactive”. To `O=C(Nc1ccccc1C(=O)NCCCn1ccnc1)c1ccc(Cl)cc1Cl` belongs “inactive”; to `CCOC(=O)C1(CCOC)CCN(Cc2cc3ccccc3s2)CC1`, “inactive”. To `CCn1c(=O)cc(O)c2ccccc21` belongs “inactive”.

Regarding `Cc1nc2sc(C(c3ccco3)N3CCOCC3)c(O)n2n1` (centres undefined), the Potency entry was “inactive”. On to `Oc1ccc(-n2nnnc2SCc2c(F)cccc2Cl)cc1`, for which the Potency result was “inactive”. Turning to `S=C1SCN(CCN2CCOCC2)CN1Cc1ccccc1`, the Potency entry is “inactive”. With `CC(=O)Nc1ccc(S(=O)(=O)N(C)CC(=O)NCCC2=CCCCC2)cc1` the entry was “inactive”; with `COc1cc(/C=N/O)cc(Br)c1OCc1cccc(Cl)c1`, 11.2 µM (active). For `CC(=O)NC(=S)Nc1ccc(NC(=S)NC(=O)c2ccc([N+](=O)[O-])cc2)cc1`, the Potency entry is “inactive”. With `O=C(Nc1sc2c(c1C(=O)O)CCC2)c1ccccc1F` the entry was “inactive”.

For the compound `COC(=O)C1[C@H]2SC(C)(C)C(C(=O)OC)N2C(=O)N1Cc1nc2ccccc2s1` (some centres undefined), the Potency result is “inactive”. As for `COc1cc(C(=O)NCc2cc3cc(Cl)ccc3n2C)cc(OC)c1OC`, the Potency entry was “inactive”. To `COc1ccc(/C=N/Nc2ncnc3sc4c(c23)CCCC4)cc1O` belongs 4.47 µM (active); to `CN(Cc1ccccc1Cl)C(=O)C1CCC(=O)N(CCc2cccc(F)c2)C1` (centres undefined), “inactive”; to `O=C(NCc1ccc2c(c1)OCO2)c1cc(F)c(F)cc1Cl`, “inactive”.

Take `CCOc1cc(C(=S)N2CCOCC2)ccc1OS(=O)(=O)c1ccc(Br)cc1`: the Potency result was “inactive”. `CC(C)NC(=O)C(c1ccc(F)cc1)N(C(=O)CCC(=O)Nc1ccccn1)c1ccccc1F` (centres undefined): the Potency result is “inactive”.

On to `O=C(O)CCC(=O)Nc1ccc(OCC2CCCO2)cc1` (centres undefined), for which the Potency result was “inactive”. To `CCOc1ccc(N(C)Cc2cc(=O)oc3ccc(OC)cc23)cc1` belongs “inactive”. As for `COc1ccc(-c2csc(NC3OC(=O)c4ccccc43)n2)cc1` (centres undefined), the Potency result was “inactive”.

For `COc1ccc(CS(=O)/C(Cl)=C(/Cl)C(=O)Nc2ccc(OC)nc2)cc1` (centres undefined), the Potency is 3.98 µM (active). With `COc1cccc(Cn2cc(/C=N/NC(=O)c3cc(O)cc(O)c3)c3ccccc32)c1` the entry was “inactive”; with `COc1ccc(CNC(=O)CN(Cc2ccccc2Cl)C(=O)c2csnn2)cc1`, “inactive”. As to `O=C(C1CCCN(S(=O)(=O)c2ccc([N+](=O)[O-])cc2)C1)N1CCCCC1` (centres undefined), the Potency result was “inactive”.

For `Cc1nnc(NC(=O)C(c2ccccc2)c2ccccc2)s1`, the Potency entry was “inactive”. Take `CC(C)Oc1ccc(Cc2n[nH]c(=S)n2Cc2ccccc2)cc1Cl`: the Potency result was “inactive”. Regarding `C/C(=N/NC(=S)Nc1ccccc1)c1ccc2c(c1)OCO2`, the Potency was 4.47 µM (active).

For the compound `CCN(C(=O)CN1C(=O)/C(=C/c2ccc(F)cc2)SC1=S)C1CCS(=O)(=O)C1` (centres undefined), the Potency result is “inactive”. For the compound `COc1ccc(C(C)NC(=O)C23CC4CC(CC(C4)C2)C3)cc1` (centres undefined), the Potency entry is “inactive”.

For the compound `Cc1cccc(Nc2nc(-c3ccccc3)cs2)n1`, the Potency is 17.8 µM (active).

Take `COC(=O)c1cccc(N(CC(=O)NCC2CCCO2)C(=O)CCC(=O)Nc2cc(C)on2)c1` (centres undefined): the Potency result is “inactive”. To `COc1ccc(NC(=O)Nc2cccc3cccnc23)cc1` belongs “inactive”. As for `O=C(NC(Nc1nc2ccc([N+](=O)[O-])cc2s1)(C(F)(F)F)C(F)(F)F)c1ccccc1`, the Potency is 2.82 µM (active). With `O=C(N/N=C/c1ccc(O)cc1)/C(=C/c1ccc([N+](=O)[O-])cc1)NC(=O)c1ccccc1` the entry was “inactive”; with `Cc1ccc(OCc2cc(C(=O)N(C)CCc3ccccc3)no2)cc1C`, “inactive”. As for `Cc1cc(C(=O)N/N=C/c2ccccn2)c2ccccc2n1`, the Potency result is “inactive”.

Consider `COc1ccc2oc(C(=O)NCC(Cc3ccccc3)N(C)C)c(C)c2c1` (centres undefined), for which the Potency result is “inactive”. Turning to `CSC(=S)N/N=C/c1c[nH]c2ccccc12`, the Potency is 0.891 µM (active). To `CCOC(=O)C1CCN(C(=O)COc2cccc3ccccc23)CC1` belongs “inactive”; to `COc1ccc(C(=O)Nc2ccc(NC(=O)C(C)C)nc2)cc1`, “inactive”; to `CN(Cc1cccnc1)C(=O)c1cc(COc2ccc3ncccc3c2)on1`, 2.82 µM (active). With `O=c1[nH]c(N2CCN(Cc3ccc4c(c3)OCO4)CC2)nc2c1CCCC2`, the Potency entry was “inactive”. `Cc1ccc(-n2nc3c(=O)n(C(C)C(=O)NCc4ccc5c(c4)OCO5)nc(C)c3c2C)cc1` (centres undefined): the Potency result is “inactive”. With `Cc1cc(=O)oc2c3c(cc(OCC(=O)NCc4ccccn4)c12)OC(C)(C)CC3` the entry was “inactive”.

For `COCCNC(=O)c1ccc(Cn2c(SCC(=O)NCC3CCCO3)nc3ccc(Br)cc3c2=O)cc1` (centres undefined), the Potency entry is “inactive”. As to `C/C(=N\NC(=O)c1ccc2ccccc2c1)c1cccnc1`, the Potency result was “inactive”. With `Cc1cccc(C)c1N1C(=O)CN(Cc2ccccc2)C1=S` the entry was “inactive”; with `COc1cc2ccccc2cc1C(=O)N(CCN(C)C)c1nc2c(F)cccc2s1`, “inactive”; with `CC1CCN(S(=O)(=O)c2ccc3[nH]c(=O)ccc3c2)CC1`, “inactive”. With `CCOC(=O)c1ccc(NC(=O)C2CC(=O)Nc3nc4ccccc4n32)cc1` (centres undefined) the entry was “inactive”.

Consider `Cc1cc(C)n(-c2cc(Oc3ccccc3)ncn2)n1`, for which the Potency result was “inactive”. In the case of `Cc1cc(C)c(SCCc2ccncc2)c(C)c1`, the Potency is 11.2 µM (active). To `OC(c1nc2ccccc2[nH]1)C(O)C(O)C(O)c1nc2ccccc2[nH]1` (centres undefined) belongs “inactive”; to `CCn1c(NC(=O)c2nn(C)cc2Br)nc2ccccc21`, 5.01 µM (active).

Consider `CC(C)(C)n1nnnc1C(c1ccc(F)cc1)N1CCN(Cc2ccc3c(c2)OCO3)CC1` (centres undefined), for which the Potency entry was “inactive”. Take `O=S(=O)(c1cccc(-c2nnc3n2CCCCC3)c1)N1CCOCC1`: the Potency entry is “inactive”.

For `COC(=O)CNC(=O)c1cc(-c2ccncc2)nc2ccccc12`, the Potency result was “inactive”. In the case of `O=C(c1ccco1)N1CCN(C(=O)c2cc(-c3ccccc3F)no2)CC1`, the Potency entry was “inactive”. For `Cc1ccc(NC(=S)NC2CCCC2)cc1`, the Potency was 11.2 µM (active).

`COc1cc(NS(=O)(=O)c2ccc(NC(=S)NC(=O)c3ccccc3)cc2)nc(OC)n1`: the Potency result is “inactive”. Regarding `Cc1ccccc1C(=O)N1CCN(c2ccc(NC(=O)c3cccs3)cc2)CC1`, the Potency result was “inactive”.

For `O=C(CO/N=C/c1ccccc1O)NNC(=O)c1ccccc1Cl`, the Potency was 14.1 µM (active).

With `O=C(/C=C/c1ccc(Cl)cc1)N1CCN(c2ccccc2[N+](=O)[O-])CC1`, the Potency entry is “inactive”. Consider `Cc1ccc(NS(=O)(=O)c2ccc3c(c2)oc(=O)n3C)c(C)c1`, for which the Potency entry was “inactive”. In the case of `COc1ccccc1Cc1nc(-c2ccc(C)cc2)no1`, the Potency entry is “inactive”. With `Cc1ccc(NC(=O)CCC(=O)c2ccc(Br)cc2)cc1` the entry was “inactive”; with `O=C(CSCC(=O)Nc1cccc([N+](=O)[O-])c1)Nc1ccccc1`, “inactive”. With `Cc1cccn2c(=O)c(/C=C(\C#N)C(N)=O)c(N3CCCCCC3)nc12` the entry was “inactive”. With `CC(C)(C)CC(C)(C)NCC(O)COCCOc1ccc(Br)cc1` (centres undefined) the figure was 11.2 µM (active); with `Cc1ccc(CC2S/C(=C(/C#N)C(=O)N3CCOCC3)N(c3ccccc3)C2=O)cc1` (centres undefined), “inactive”. As to `CCOC(=O)c1c(-c2ccccc2)csc1NC(=S)NC(=O)c1ccccc1`, the Potency was 6.31 µM (active).

On to `CC(NC(=O)CCCC1CCCCC1)c1ccc(S(N)(=O)=O)cc1` (centres undefined), for which the Potency entry is “inactive”. For the compound `Cc1ccc(C(=O)NCCNC(=O)c2ccccc2)cc1`, the Potency result is “inactive”. To `O=C(COC(=O)c1cccs1)Nc1ccccc1Cl` belongs “inactive”; to `CCCOc1ccc(CNC(=O)C2CCN(c3nn4c(=O)cc(C)nc4s3)CC2)cc1`, “inactive”. To `O=C(COC(=O)CCCSc1nc2ccccc2[nH]1)Nc1ccc(Oc2ccccc2)cc1` belongs “inactive”. Regarding `O=C(NCCCc1ccccc1)C(=O)c1c[nH]c2ccccc12`, the Potency result is “inactive”. In the case of `Cc1cc2nc(-c3ccc(NC(=O)c4cccnc4)cc3)oc2cc1C`, the Potency result was “inactive”. `O=S(=O)(Cc1cc(Cl)nc(-c2cccnc2)n1)c1ccccc1`: the Potency result was “inactive”. For the compound `Cc1cccc(NC(=S)N2CCC(O)CC2)c1C`, the Potency entry was “inactive”. To `Cc1occc1C(=O)Nc1nnc(C2CCCCC2)s1` belongs “inactive”.

For the compound `O=C(OCc1ccc(Br)cc1)c1cccc(-c2nnc(-c3ccccc3)o2)c1`, the Potency entry is “inactive”. On to `COc1ccc(NC(=O)CN2C(=O)COc3ccc(S(=O)(=O)N4CCOCC4)cc32)cc1`, for which the Potency entry is “inactive”.

Consider `Cc1cc(C(=O)N/N=C/c2ccccc2[N+](=O)[O-])c(C)o1`, for which the Potency entry was “inactive”. To `N#CC(C#N)=CN=c1ccn(Cc2ccc(Cl)cc2Cl)cc1` belongs “inactive”; to `CCCCNC(=S)NNC(=O)c1cc(C)on1`, 11.2 µM (active). With `CSCC[C@H](NC(=O)N1CCn2c1nc1ccccc12)C(=O)NC1CCCCC1` the entry was “inactive”.

As for `Cc1ccccc1C(=O)NC(=S)Nc1ccc(N2CCN(C(=O)c3ccccc3)CC2)cc1`, the Potency is 5.62 µM (active). To `CN1c2ccc([N+](=O)[O-])cc2C(C)(C)C12C=Cc1cc(C(=O)O)ccc1O2` (centres undefined) belongs “inactive”.

As for `COc1ccc(C(=O)NC2CC2)cc1OC1CCN(C/C=C/c2ccccc2)CC1`, the Potency entry was “inactive”. In the case of `Cc1[nH]n(-c2ccccc2)c(=O)c1N=Nc1ccccc1C(=O)N1CCCCC1`, the Potency result is “inactive”. As for `Cc1ccc(CNC(=O)Cc2cn(C)c3ccccc23)cc1`, the Potency entry is “inactive”. As for `COc1ccc(S(=O)(=O)Nc2cccnc2)c(Cl)c1Cl`, the Potency entry was “inactive”. On to `CN(C)c1ccc(-c2nc(NCCN3CCOCC3)c3ccccc3n2)cc1`, for which the Potency entry was “inactive”. Regarding `COc1ccc(-c2cc(=O)oc3cc(OCC(=O)N(C)C4CCS(=O)(=O)C4)ccc23)cc1` (centres undefined), the Potency result was “inactive”.

On to `CSc1nnc(C2CCCN(CC(=O)Nc3ccccc3N3CCOCC3)C2)n1C(C)C` (centres undefined), for which the Potency entry was “inactive”. To `COc1cccc(Cn2c(=O)cnc3cncnc32)c1` belongs “inactive”. For the compound `CC(C)(C)c1ccc(Cn2nnc3c(=O)[nH]c(C4CCCN(C(=O)c5ccco5)C4)nc32)cc1` (centres undefined), the Potency result was “inactive”.

On to `Cc1sc2ncn(CC(=O)NCCCC(=O)N3CCN(c4ccccc4F)CC3)c(=O)c2c1C`, for which the Potency entry is “inactive”. As for `CC(C)c1ccc(NC(=O)Cn2ncc3ccccc32)cc1`, the Potency result is “inactive”.

On to `Cc1ccc(C(C)C)cc1OCC(=O)Nc1ccccc1N1CCCC1`, for which the Potency entry was “inactive”.

Regarding `O=C(Nc1ccc(C(=O)O)cc1)/C(=C/c1ccc([N+](=O)[O-])cc1)NC(=O)c1ccccc1`, the Potency result was “inactive”. With `O=C(Nc1ccn(Cc2ccccc2)n1)c1n[nH]c([N+](=O)[O-])c1Cl` the figure was 11.2 µM (active).
